Assay [1] in a line: Nuclear factor erythroid 2-related factor 2/antioxidant responsive element (Nrf2/ARE) small molecule agonists: qHTS cell viability counter screen in human keratinocytes (AID 1919968; active = well fitted curve in the direction sought with a large enough effect in the repeat runs; an effect the other way counts as inactive or inconclusive; note: nearly all actives have a fitted effect of over 55% in size). A digest of the protocol: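 Viability counter-screen: KeratinoSens reporter cells, DMSO-delivered compounds, 23 h at 37 C, CellTiter-Fluor fluorescence.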
On the technique in general: qHTS replaces the single test concentration by a dilution series.

The nature of assay [2]: Nuclear factor erythroid 2-related factor 2/antioxidant responsive element (Nrf2/ARE) small molecule agonists: luciferase reporter gene qHTS assay in human keratinocytes (AID 1919969). Note: nearly all actives have a fitted effect of over 35% in size. Note: potency is the fitted concentration of half-maximal effect.
Assay [3] has as its target Gonadotropin-releasing hormone receptor (Homo sapiens) (UniProt P30968). Description: Human gonadotropin-releasing hormone receptor (GnRHR) small molecule agonists, calcium flux assay in GnRHR-HEK293 cells (AID 1920063). Note: nearly all actives have a fitted effect of over 35% in size. A digest of the protocol: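 Tox21-format agonist screen using human GnRHR-expressing HEK293 cells and a fluorescent calcium dye; kinetic 3-min fluorescence reading after compound addition, 15-point concentration series run in triplicate.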
(In general: Calcium flux is commonly read through the fluorescence of an indicator in the cells.)

For assay [4], the target named is KiSS-1 receptor (Homo sapiens) (UniProt Q969F8). Briefly: Human kisspeptin (KISS1R) small molecule agonists, calcium flux assay in KISS1R-HEK293 cells (AID 1920064; active = well fitted curve in the direction sought with a large enough effect in the repeat runs; an effect the other way counts as inactive or inconclusive). An outline of the steps:
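Intracellular calcium mobilization in KISS1R-HEK293 cells was recorded by fluorescence (Ex/Em 480/540) for 3 min following compound addition to cells pre-loaded 1 h with calcium dye.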

Assay [5] is described as follows: G protein-coupled receptor (GPCR) small molecule agonists, calcium flux assay: HEK293 wild type cell line counter screen (AID 1920065). An outline of the steps:
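In this agonist-mode screen, ATP is the positive control and DMSO the vehicle. Cells grow 18 h before a 1 h dye incubation at 37 C; signal is taken at Ex/Em 480/540 over 3 min.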

The nature of assay [6]: p53 small molecule agonists, cell-based qHTS assay with human liver microsomes (AID 1963577).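 Note: p53 response element beta-lactamase reporter cells with liver microsomes plus NADPH.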 An outline of the steps: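 With metabolic activation: human liver microsomes (0.5 mg/mL final) plus NADPH (0.5 mg/mL final) added alongside compounds to p53RE-bla cells; 16 h 37 C exposure; beta-lactamase read by LiveBLAzer fluorescence.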
Assay [7] is described as follows: p53 small molecule agonists, cell-based qHTS assay with rat liver microsomes (AID 1963578). A digest of the protocol:
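Metabolic activation by rat liver microsomes and NADPH, each 0.5 mg/mL final, added right after compounds to p53RE-bla reporter cells (4,000/well, plated 5 h earlier). 16 h at 37 C, then LiveBLAzer substrate for 2 h at room temperature in the dark; fluorescence read-out.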

Assay [8] is described as follows: p53 small molecule agonists, cell-based qHTS assay with human liver microsomes: qHTS cell viability counter screen (AID 1963579). Note: nearly all actives have a fitted effect of over 45% in size. An outline of the steps: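 Metabolic activation used human liver microsomes and NADPH, both 0.5 mg/mL final, over 16 hours at 37 C on p53RE-bla cells (4,000/well). Cytotoxicity measured by CellTiter-Glo luminescence, 30 min at room temperature.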

Assay [9] can be described thus: p53 small molecule agonists, cell-based qHTS assay with rat liver microsomes: qHTS cell viability counter screen (AID 1963580). Note: nearly all actives have a fitted effect of over 45% in size. A digest of the protocol: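 p53RE-bla HCT-116 cells were exposed 16 h at 37 C to compounds with rat liver microsomes (0.5 mg/mL) and NADPH (0.5 mg/mL). Viability was measured in the same wells as ATP content by CellTiter-Glo luminescence.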

A short description of assay [10]: p53 small molecule agonists, cell-based qHTS assay: qHTS cell viability counter screen (AID 1963581). Note: nearly all actives have a fitted effect of over 45% in size. A digest of the protocol:
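Compounds are pinned onto HCT-116 p53RE-bla cells and left 16 h at 37 C. Following the reporter FRET read, ATP is quantified by CellTiter-Glo luminescence after 30 min at room temperature.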

The nature of assay [11]: p53 small molecule agonists, cell-based qHTS assay (AID 1963582; active = well fitted activation curve with a large enough effect in the signal ratio in the repeat runs, not every such curve was filed as active; the % refers to the signal ratio). A digest of the protocol: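 Agonist activity was scored from beta-lactamase FRET fluorescence in p53RE-bla cells treated 16 h at 37 C with compounds in DMSO, substrate incubation being 2 h at room temperature.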
The target in assay [12] is 5-hydroxytryptamine receptor 2A (Homo sapiens) (UniProt P28223). Briefly: 5-hydroxytryptamine receptor 2A (HTR2A) small molecule antagonists, cell-based qHTS assay (AID 1963586). Note: nearly all actives have a fitted effect of over 45% in size. A digest of the protocol: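 Antagonist-mode intracellular calcium assay: DOI (4 nM) added after 5 min compound pre-incubation at room temperature to dye-loaded HTR2A-CHO cells. Fluorescence followed for 3 min, sampled every second.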

The target is the same in assay [13]. Description: 5-hydroxytryptamine receptor 2A (HTR2A) small molecule agonists, cell-based qHTS assay (AID 1963587). Note: nearly all actives have a fitted effect of over 30% in size. Note: potency is the fitted concentration of half-maximal effect. A digest of the protocol: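 CHO cells stably expressing human HTR2A, plated 18 h, loaded with calcium dye 1 h at 37 C. Agonist mode: compounds added and intracellular calcium fluorescence recorded kinetically for 2 min at 1 sec intervals.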
Assay [14] addresses Muscarinic acetylcholine receptor M1 (Homo sapiens) (UniProt P11229). Briefly: Cholinergic receptor muscarinic 1 (CHRM1) small molecule antagonists, cell-based qHTS assay (AID 1963588). Note: nearly all actives have a fitted effect of over 40% in size. A digest of the protocol: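 CHRM1-CHO calcium-flux assay, antagonist mode. Cells were seeded 18 h, dye-loaded 1 h at 37 C and given compound for 5 min at RT, then acetylcholine was added at 50nM. FDSS fluorescence was read 3 min; 15 concentrations, three runs.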

The target is the same in assay [15]. Description: Cholinergic receptor muscarinic 1 (CHRM1) small molecule agonists, cell-based qHTS assay (AID 1963589). Note: nearly all actives have a fitted effect of over 35% in size. An outline of the steps: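 Stable CHRM1-CHO cells (human receptor) were incubated 18 h, dye-loaded for 1 h at 37 C and exposed to test compounds for agonist activity, with calcium-dependent fluorescence followed kinetically.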
The nature of assay [16]: cAMP Responsive Elements (CRE) small molecule agonists, cell-based qHTS assay (AID 1963590). An outline of the steps:
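FRET-based beta-lactamase readout (LiveBLAzer B/G, 2 h RT) quantified CRE activation in HEK 293T CRE-bla cells after 3 h treatment with DMSO-dissolved compounds.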

Assay [17] can be described thus: cAMP Responsive Elements (CRE) small molecule antagonists, cell-based qHTS assay (AID 1963591; active = well fitted inhibition curve with a large enough effect in the signal ratio in the repeat runs, not every such curve was filed as active; the % refers to the signal ratio). A digest of the protocol: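 qHTS in CRE-bla HEK 293T cells: compound in DMSO, then 0.25 uM NKH477 (final), 3 h at 37 °C/5% CO2; beta-lactamase FRET read-out after 2 h substrate incubation.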
The target of assay [18] is Beta-2 adrenergic receptor (Homo sapiens) (UniProt P07550). Description: Adrenergic beta2 receptor (ADRB2) small molecule antagonists, cell-based qHTS assay (AID 1963592). Note: series mostly up to about 92 µM; nearly all actives have a fitted effect of over 50% in size. A digest of the protocol:
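Cells (CHO, stable ADRB2 overexpression) incubated 18-20hr at 37C; compounds added from DMSO; agonist mix (1nM isoproterenol, 100uM IBMX, 25uM Ro-20-1724) added; 0.5hr RT; d2-cAMP and anti-cAMP-cryptate added; 1hr RT; 665/615 nm read.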

Assay [19] concerns the target D(2) dopamine receptor (Homo sapiens) (UniProt P14416). Briefly: Dopamine D2 receptor (DRD2) small molecule agonists, cell-based qHTS assay (AID 1963594). Note: nearly all actives have a fitted effect of over 35% in size. An outline of the steps: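 HEK293 cells stably expressing human DRD2, pre-treated with PDE inhibitor Ro20-1724 (0.1 mM final) and compound 10 min at room temperature, then stimulated with NKH477 (200nM […]) for 30 min. cAMP read by HTRF (665/620 nm).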

For assay [20] the target is unchanged. Description: Dopamine D2 receptor (DRD2) small molecule antagonists, cell-based qHTS assay (AID 1963595; active = well fitted inhibition curve with a large enough effect in the signal ratio in the repeat runs, with a control signal flat; the % refers to the signal ratio). A digest of the protocol: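 In this cell-based antagonist screen, compounds act for 10 min at room temperature before a 30 min challenge with 12 nM quinpirole and 200 nM NKH477. cAMP is quantified by HTRF competition in DRD2-HEK293 cells containing 0.1 mM Ro20-1724.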

“And” between values parts separate entries of the source, which are not always exact repeats. Equal entries are not always repeated. Results filed as inconclusive are left out. Some compounds were tested as several samples or in several runs, with calls that do not always agree. The source made the active and inactive calls. Unless noted, calls come from the whole dose curve.

Chain of Muscarinic acetylcholine receptor M1 (Homo sapiens) (P11229 whole entry, looked up): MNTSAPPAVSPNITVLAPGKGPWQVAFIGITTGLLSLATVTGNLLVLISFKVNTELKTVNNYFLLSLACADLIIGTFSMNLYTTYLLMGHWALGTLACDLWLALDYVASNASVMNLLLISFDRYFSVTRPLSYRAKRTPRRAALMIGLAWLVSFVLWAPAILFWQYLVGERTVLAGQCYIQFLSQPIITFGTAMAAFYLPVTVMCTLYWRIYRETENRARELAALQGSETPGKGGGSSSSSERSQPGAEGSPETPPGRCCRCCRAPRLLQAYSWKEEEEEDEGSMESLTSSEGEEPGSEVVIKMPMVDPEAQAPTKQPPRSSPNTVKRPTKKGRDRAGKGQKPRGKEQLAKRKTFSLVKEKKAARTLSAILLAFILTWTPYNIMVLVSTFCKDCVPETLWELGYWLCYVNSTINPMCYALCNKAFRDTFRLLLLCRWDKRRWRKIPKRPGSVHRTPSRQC
Chain of KiSS-1 receptor (Homo sapiens) (Q969F8 whole entry, looked up): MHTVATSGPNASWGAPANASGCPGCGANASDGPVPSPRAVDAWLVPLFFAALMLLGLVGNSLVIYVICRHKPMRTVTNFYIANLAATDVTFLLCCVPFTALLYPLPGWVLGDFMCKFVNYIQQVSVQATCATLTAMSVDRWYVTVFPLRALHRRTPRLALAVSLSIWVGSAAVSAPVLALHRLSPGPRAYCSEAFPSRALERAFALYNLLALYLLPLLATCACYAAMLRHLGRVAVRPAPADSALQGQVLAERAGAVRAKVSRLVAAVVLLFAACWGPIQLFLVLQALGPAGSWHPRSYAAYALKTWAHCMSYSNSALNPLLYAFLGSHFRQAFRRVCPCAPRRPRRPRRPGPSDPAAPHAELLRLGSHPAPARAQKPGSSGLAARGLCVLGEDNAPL
Chain of 5-hydroxytryptamine receptor 2A (Homo sapiens) (P28223 whole entry, looked up): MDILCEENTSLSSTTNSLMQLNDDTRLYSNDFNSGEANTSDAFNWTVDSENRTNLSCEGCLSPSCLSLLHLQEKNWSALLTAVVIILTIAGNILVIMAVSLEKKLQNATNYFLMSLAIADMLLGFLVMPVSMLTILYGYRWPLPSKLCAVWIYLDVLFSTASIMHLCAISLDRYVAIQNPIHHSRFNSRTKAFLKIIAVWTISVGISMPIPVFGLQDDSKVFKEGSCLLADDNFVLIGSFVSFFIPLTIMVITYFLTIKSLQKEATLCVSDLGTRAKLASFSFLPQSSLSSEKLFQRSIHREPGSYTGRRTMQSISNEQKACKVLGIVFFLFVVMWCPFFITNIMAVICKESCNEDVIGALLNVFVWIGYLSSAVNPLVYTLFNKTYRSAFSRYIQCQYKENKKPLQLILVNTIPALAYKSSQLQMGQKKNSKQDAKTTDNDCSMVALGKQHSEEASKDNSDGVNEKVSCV
Chain of Gonadotropin-releasing hormone receptor (Homo sapiens) (P30968 whole entry, looked up): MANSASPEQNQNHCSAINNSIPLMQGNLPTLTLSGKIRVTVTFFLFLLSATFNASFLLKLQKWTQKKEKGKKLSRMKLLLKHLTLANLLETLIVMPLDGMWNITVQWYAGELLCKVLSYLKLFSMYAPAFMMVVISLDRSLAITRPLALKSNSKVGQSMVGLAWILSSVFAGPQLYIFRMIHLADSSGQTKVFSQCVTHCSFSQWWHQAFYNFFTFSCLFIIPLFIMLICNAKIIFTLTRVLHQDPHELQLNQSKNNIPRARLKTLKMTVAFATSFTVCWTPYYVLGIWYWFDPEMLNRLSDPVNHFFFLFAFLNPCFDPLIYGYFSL
Chain of Beta-2 adrenergic receptor (Homo sapiens) (P07550 whole entry, looked up): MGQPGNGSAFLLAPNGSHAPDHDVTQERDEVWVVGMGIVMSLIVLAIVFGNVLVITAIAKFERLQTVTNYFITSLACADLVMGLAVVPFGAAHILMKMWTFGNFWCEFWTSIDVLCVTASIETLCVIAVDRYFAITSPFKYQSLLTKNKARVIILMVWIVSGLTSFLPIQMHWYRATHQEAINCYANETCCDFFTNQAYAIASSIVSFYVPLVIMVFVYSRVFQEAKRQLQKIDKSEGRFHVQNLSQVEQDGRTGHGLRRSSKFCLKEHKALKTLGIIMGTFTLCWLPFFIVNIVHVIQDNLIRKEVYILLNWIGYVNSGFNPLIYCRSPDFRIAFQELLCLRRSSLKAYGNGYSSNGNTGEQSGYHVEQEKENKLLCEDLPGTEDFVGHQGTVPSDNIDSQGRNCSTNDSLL
Chain of D(2) dopamine receptor (Homo sapiens) (P14416 whole entry, looked up): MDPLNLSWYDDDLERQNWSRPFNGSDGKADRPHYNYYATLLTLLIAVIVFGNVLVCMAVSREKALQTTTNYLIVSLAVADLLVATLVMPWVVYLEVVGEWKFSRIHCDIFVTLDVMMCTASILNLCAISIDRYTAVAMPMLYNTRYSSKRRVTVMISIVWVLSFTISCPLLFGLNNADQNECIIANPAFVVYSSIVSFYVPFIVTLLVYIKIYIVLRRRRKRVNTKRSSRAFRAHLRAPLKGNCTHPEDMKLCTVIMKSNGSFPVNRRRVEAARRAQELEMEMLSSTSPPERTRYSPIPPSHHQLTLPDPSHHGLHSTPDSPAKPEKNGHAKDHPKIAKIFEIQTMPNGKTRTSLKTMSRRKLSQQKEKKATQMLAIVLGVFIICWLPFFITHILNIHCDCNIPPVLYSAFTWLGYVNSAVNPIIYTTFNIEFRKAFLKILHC

In the case of `CN(C)[C@@H]1C(=O)C(C(N)=O)=C(O)[C@@]2(O)C(=O)C3=C(O)c4c(O)cccc4[C@@](C)(O)[C@H]3C[C@@H]12`, the Potency entry in [1], in assay [2], in assay [3], in assay [4], in assay [5] and in assay [6] was “inactive” each time. The Potency entry in assay [7], in [8], in assay [9], in [10], in [11] and in assay [12] was “inactive” in each case. Also, the Potency entry in assay [13], in [14], in assay [15], in assay [16], in assay [17] and in assay [18] was “inactive” throughout. The Potency result in assay [19] was “inactive”.
Take `C=C(Cl)CCl`: the Potency result in assay [1], in assay [2], in [3], in assay [4], in assay [5] and in assay [6] was “inactive” throughout. The Potency entry in assay [7], in assay [8], in assay [9], in assay [10], in assay [11] and in [12] was “inactive” throughout. For the same molecule, the Potency entry in [13], in assay [14], in assay [15], in assay [16], in assay [17] and in assay [18] was “inactive” in each case. In addition, the Potency result in [19] and in assay [20] was “inactive” each time.
In the case of `C=CC(=O)OCCCCCC(C)C`, the Potency result in [1], in [2], in assay [3], in [4], in [5] and in assay [6] was “inactive” each time. Also, the Potency result in [7], in [8], in assay [9], in assay [10], in assay [11] and in [12] was “inactive” each time. Also, the Potency result in assay [13], in [14], in [15], in assay [16], in assay [17] and in [18] was “inactive” each time. Besides, the Potency entry in assay [19] and in assay [20] was “inactive” each time.
For the molecule `CCNc1nc(NC(C)C)nc(OC)n1`, the Potency result in [1], in assay [2], in [3], in [4], in assay [5] and in assay [6] was “inactive” each time. The Potency entry in assay [7], in assay [8], in assay [9], in assay [10], in assay [11] and in assay [12] was “inactive” in each case. Also, the Potency result in [13], in [14], in assay [15], in assay [16], in assay [17] and in assay [18] was “inactive” throughout. Further, the Potency entry in assay [19] and in [20] was “inactive” in each case.
Turning to `O=C(O)C(Br)Br`, the Potency entry in assay [1], in assay [2], in assay [3], in assay [4], in [5] and in assay [6] was “inactive” throughout. Also, the Potency result in assay [7], in assay [8], in [9], in assay [10], in assay [11] and in assay [12] was “inactive” each time. The Potency result in assay [13], in assay [14], in assay [15], in assay [16], in [17] and in [18] was “inactive” in each case. Besides, the Potency entry in assay [19] and in [20] was “inactive” each time.
For `ClC1C(Cl)C(Cl)C(Cl)C(Cl)C1Cl` (centres undefined), the Potency entry in assay [1], in assay [3], in [4], in assay [5], in assay [6] and in assay [7] was “inactive” each time. For the same molecule, the Potency result in [8], in [9], in assay [10], in assay [11], in assay [12] and in [14] was “inactive” each time. Besides, the Potency entry in [15], in assay [16], in assay [17], in assay [18], in [19] and in assay [20] was “inactive” each time. The Potency in assay [2] was 62.4 µM (active) and inactive; in assay [13], “inactive and 54.9 µM (active)”.
With `COC(=O)c1c(C(F)F)nc(C(F)(F)F)c(C2=NCCS2)c1CC(C)C`, the Potency result in [1], in [2], in [3], in assay [4], in [5] and in assay [6] was “inactive” in each case. The Potency entry in assay [7], in assay [8], in assay [9], in assay [10], in [11] and in assay [12] was “inactive” throughout. Also, the Potency entry in [13], in assay [14], in [15], in assay [16], in assay [17] and in assay [18] was “inactive” throughout. Also, the Potency entry in assay [19] and in assay [20] was “inactive” in each case.

These data come from PubChem BioAssay (Tox21).
